Source: the supplement of paper PMC12645437, “Orthogonal IMiD-Degron Pairs Induce Selective Protein Degradation in Cells” (ACS Chemical Biology, 2025)
In all, about 8,300 sequences were measured (“log2 fold change of degron read counts, EGFP-low vs EGFP+ sorted cells (limma voom), compound-induced degradation”: median about -1.1, highest 2% from about 3.2 on). The sample as a whole holds a higher share of the highest values than the screen did.

T1: CRBN, Q96SW2
T1 chain: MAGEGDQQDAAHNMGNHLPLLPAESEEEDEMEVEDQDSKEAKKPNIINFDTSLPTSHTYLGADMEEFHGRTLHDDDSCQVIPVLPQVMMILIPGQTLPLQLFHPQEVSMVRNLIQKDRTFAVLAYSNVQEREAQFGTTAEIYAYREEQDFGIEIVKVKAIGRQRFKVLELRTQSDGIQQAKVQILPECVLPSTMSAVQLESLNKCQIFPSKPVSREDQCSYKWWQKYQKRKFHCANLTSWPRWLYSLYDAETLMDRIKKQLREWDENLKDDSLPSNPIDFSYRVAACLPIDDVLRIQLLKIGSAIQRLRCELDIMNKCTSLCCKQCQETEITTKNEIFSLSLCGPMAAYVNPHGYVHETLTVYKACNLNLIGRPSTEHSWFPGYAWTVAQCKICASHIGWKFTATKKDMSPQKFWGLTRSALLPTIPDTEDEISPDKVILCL


Target: T1, CRBN, Q96SW2
Test: log2 fold change of degron read counts, EGFP-low vs EGFP+ sorted cells (limma voom), compound-induced degradation; higher = more compound-induced degradation of the degron-EGFP fusion; degrons are variants of IKZF1/3 zinc finger 2; compound dose not given here
Details: Jurkat, 18 h
[1] = compound: compound 19 (5-tert-butyl-thalidomide)
[2] = compound: compound 22 (5-morpholino-thalidomide)
[3] = compound: compound 33 (diphenyl IMiD analogue)
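Further: pooled lentiviral library of zinc finger degron-EGFP fusions in mCherry-positive Jurkat cells, FACS-sorted after compound exposure, with degron abundance counted by next-generation sequencing.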

Sequence	log2 fold change of degron read counts [1]	log2 fold change of degron read counts [2]	log2 fold change of degron read counts [3]	log2 fold change of degron read counts (compound: thalidomide)
FWCNQCGRSFTQKGNLLRHIKL [46F_47W_49N_50Q_52G_53R_54S_55F_67L_, Q9UKT9]	-1.96	-2.11	-1.99	-2.07
LVCEICGFDCTQKGNLLRHIKL [46L_47V_49E_50I_52G_53F_54D_55C_67L_, Q9UKT9]	-3.07	-2.83	-2.91	-1.81
FDCNQCGAFFTQKGNLLRHIKL [46F_47D_49N_50Q_52G_53A_54F_55F_67L_, Q9UKT9]	-1.58	-1.99	-2.03	-1.65
FRCDVCGALFTQKGNLLRHIKL [46F_47R_49D_50V_52G_53A_54L_55F_67L_, Q9UKT9]	-2.19	-2.03	0.228	-1.08
LNCPICGFDCTQKGNLLRHIKL [46L_47N_49P_50I_52G_53F_54D_55C_67L_, Q9UKT9]	-1.95	-1.67	-1.11	-0.883
FRCEQCGASFTQKGNLLRHIKL [46F_47R_49E_50Q_52G_53A_54S_55F_67L_, Q9UKT9]	-1.07	-1.32	0.513	-0.516
LACEICGFMCTQKGNLLRHIKL [46L_47A_49E_50I_52G_53F_54M_55C_67L_, Q9UKT9]	2.65	1.33	0.0952	0.132
LCCEICGFMCTQKGNLLRHIKL [46L_47C_49E_50I_52G_53F_54M_55C_67L_, Q9UKT9]	1.12	1.14	1.45	1.31
LECEICGFRCTQKGNLLRHIKL [46L_47E_49E_50I_52G_53F_54R_55C_67L_, Q9UKT9]	0.728	-0.831	2.02	3.15
LFCEICGFRCTQKGNLLRHIKL [46L_47F_49E_50I_52G_53F_54R_55C_67L_, Q9UKT9]	3.71	3.64	1.36	2.31
LCCEICGFICTQKGNLLRHIKL [46L_47C_49E_50I_52G_53F_54I_55C_67L_, Q9UKT9]	0.819	0.557	1.54	1.05
LYCEICGFICTQKGNLLRHIKL [46L_47Y_49E_50I_52G_53F_54I_55C_67L_, Q9UKT9]	2.99	3.26	2.2	0.746
LACEICGFICTQKGNLLRHIKL [46L_47A_49E_50I_52G_53F_54I_55C_67L_, Q9UKT9]	1.83	0.461	-0.53	-0.408
LLCEICGFRCTQKGNLLRHIKL [46L_47L_49E_50I_52G_53F_54R_55C_67L_, Q9UKT9]	0.785	-1.31	0.385	2.48
LQCEICGFRCTQKGNLLRHIKL [46L_47Q_49E_50I_52G_53F_54R_55C_67L_, Q9UKT9]	1.29	1.55	1.26	3.58
LKCEICGFRCTQKGNLLRHIKL [46L_47K_49E_50I_52G_53F_54R_55C_67L_, Q9UKT9]	-1.07	-2.46	-2.5	-0.336
LYCEICGFMCTQKGNLLRHIKL [46L_47Y_49E_50I_52G_53F_54M_55C_67L_, Q9UKT9]	3.38	3.27	2.53	1.05
LICEICGFRCTQKGNLLRHIKL [46L_47I_49E_50I_52G_53F_54R_55C_67L_, Q9UKT9]	1.24	2.26	1.57	3.01
FICDICGATFTQKGNLLRHIKL [46F_47I_49D_50I_52G_53A_54T_55F_67L_, Q9UKT9]	-1.39	0.332	0.735	-0.113
FKCEQCGAPFTQKGNLLRHIKL [46F_47K_49E_50Q_52G_53A_54P_55F_67L_, Q9UKT9]	-1.28	-2.18	-2.55	-1.19
FVCNICGACFTQKGNLLRHIKL [46F_47V_49N_50I_52G_53A_54C_55F_67L_, Q9UKT9]	-1.18	0.539	1.63	1.37
FFCNQCGRTFTQKGNLLRHIKL [46F_47F_49N_50Q_52G_53R_54T_55F_67L_, Q9UKT9]	-2.31	-2.17	-2.54	-2.59
FCCSVCGHKFTQKGNLLRHIKL [46F_47C_49S_50V_52G_53H_54K_55F_67L_, Q9UKT9]	-2	-2.26	-2.77	-2.04
FWCEICGHIFTQKGNLLRHIKL [46F_47W_49E_50I_52G_53H_54I_55F_67L_, Q9UKT9]	-0.453	-0.795	-0.246	-0.951
FICEICGRIFTQKGNLLRHIKL [46F_47I_49E_50I_52G_53R_54I_55F_67L_, Q9UKT9]	-1.03	-1.63	0.139	-0.162
FLCEICGRAFTQKGNLLRHIKL [46F_47L_49E_50I_52G_53R_54A_55F_67L_, Q9UKT9]	-1.9	-2.56	-1.36	-1.22
LRCEICGFICTQKGNLLRHIKL [46L_47R_49E_50I_52G_53F_54I_55C_67L_, Q9UKT9]	-0.547	-1.4	0.271	0.795
FVCEICGRRFTQKGNLLRHIKL [46F_47V_49E_50I_52G_53R_54R_55F_67L_, Q9UKT9]	-1.38	-0.295	-0.924	1.44
